Data published in PubChem BioAssay AID1159580 (chemical genetic matrix, 2015).
Screen size: about 5,500 compounds; about 2,000 (36%) were called active. Not shown: some 18% with an inconclusive outcome. The list shows a part of the results. Values without a mark were called inactive. Cut-off read from the data, not from the text of the source: active = normalized growth mostly below about 0.91 (no sharp cut-off); inconclusive = no clear call, values can overlap the other calls; inactive = mostly above about 0.92.

Assay: chemical genetic growth profiling, strain panel (AID 1159580);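 note: tested at 20 µM; growth read once vehicle control cultures reached saturation at 30 °C; 1 = growth at the plate median or of vehicle wells; lower values mean less growth of the strain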
Conditions: growth OD
[1] = S. cerevisiae deletion strains, locus YAL013W, strain DEP1, active compounds read low
[2] = S. cerevisiae deletion strains, locus YBR229C, strain ROT2, active compounds read low
[3] = S. cerevisiae deletion strains, locus YDL101C, strain DUN1, active compounds read low
[4] = S. cerevisiae deletion strains, locus YDR150W, strain NUM1, active compounds read low
[5] = S. cerevisiae deletion strains, locus YEL061C, strain CIN8, active compounds read low
[6] = S. cerevisiae deletion strains, locus YGR078C, strain PAC10, active compounds read low
[7] = S. cerevisiae deletion strains, locus YHR030C, strain SLT2, active compounds read low
[8] = S. cerevisiae deletion strains, locus YHR087W, strain rtc3, active compounds read low
[9] = S. cerevisiae deletion strains, locus YJL187C, strain SWE1, active compounds read low
[10] = S. cerevisiae deletion strains, locus YJR043C, strain POL32, active compounds read low
[11] = S. cerevisiae deletion strains, locus YJR075W, strain HOC1, active compounds read low
[12] = S. cerevisiae deletion strains, locus YKL190W, strain CNB1, active compounds read low
[13] = S. cerevisiae deletion strains, locus YLR039C, strain RIC1, active compounds read low
[14] = S. cerevisiae deletion strains, locus YLR058C, strain SHM2 (second series), active compounds read low
[15] = S. cerevisiae deletion strains, locus YLR085C, strain ARP6, active compounds read low
[16] = S. cerevisiae deletion strains, locus YLR262C, strain YPT6, active compounds read low
[17] = S. cerevisiae deletion strains, locus YML094W, strain GIM5, active compounds read low
[18] = S. cerevisiae deletion strains, locus YMR219W, strain ESC1, active compounds read low
[19] = S. cerevisiae deletion strains, locus YMR263W, strain SAP30, active compounds read low
[20] = S. cerevisiae deletion strains, locus YMR307W, strain GAS1, active compounds read low
[21] = S. cerevisiae deletion strains, locus YNL153C, strain GIM3, active compounds read low
[22] = S. cerevisiae deletion strains, locus YNL298W, strain CLA4 (second series), active compounds read low
[23] = S. cerevisiae deletion strains, locus YNL322C, strain KRE1, active compounds read low
[24] = S. cerevisiae deletion strains, locus YNR030W, strain Alg12, active compounds read low
[25] = S. cerevisiae deletion strains, locus YPL055C, strain LGE1, active compounds read low
[26] = S. cerevisiae deletion strains, locus YPL241C, strain CIN2, active compounds read low
[27] = S. cerevisiae deletion strains, locus YPR135W, strain CTF4, active compounds read low
[28] = S. cerevisiae strains, strain wild type, active compounds read low

**Q.** With `Nc1ccc2nonc2c1N` as the compound, how does the normalized growth [1] read?
**A.** Its normalized growth is 0.965.

**Q.** And the normalized growth [2]?
**A.** The normalized growth was 0.96.

**Q.** And the normalized growth (S. cerevisiae deletion strains, locus YCL061C, strain MRC1, active compounds read low)?
**A.** Its normalized growth is 0.902 (active).

**Q.** What about the normalized growth [3] of the same compound?
**A.** Its normalized growth is 0.906.

**Q.** And the normalized growth (S. cerevisiae deletion strains, locus YDL134C, strain PPH21, active compounds read low)?
**A.** Its normalized growth is 0.968.

**Q.** What about the normalized growth [4] of the same compound?
**A.** The normalized growth was 0.941.

**Q.** What about the normalized growth [5] of the same compound?
**A.** Its normalized growth is 0.956.

**Q.** What about the normalized growth [6] of the same compound?
**A.** Its normalized growth is 0.933.

**Q.** And the normalized growth [7]?
**A.** Its normalized growth is 0.804.

**Q.** What about the normalized growth [8] of the same compound?
**A.** Its normalized growth is 0.993.

**Q.** And the normalized growth [9]?
**A.** The normalized growth was 0.974.

**Q.** What about the normalized growth [10] of the same compound?
**A.** The normalized growth was 0.951.

**Q.** What about the normalized growth [11] of the same compound?
**A.** The normalized growth was 0.985.

**Q.** What about the normalized growth [12] of the same compound?
**A.** The normalized growth was 0.983.

**Q.** What about the normalized growth [13] of the same compound?
**A.** The normalized growth was 0.908.

**Q.** And the normalized growth [14]?
**A.** Its normalized growth is 0.967.

**Q.** What about the normalized growth [15] of the same compound?
**A.** The normalized growth was 0.853.

**Q.** And the normalized growth [16]?
**A.** Its normalized growth is 0.902.

**Q.** What about the normalized growth [17] of the same compound?
**A.** The normalized growth was 0.954.

**Q.** What about the normalized growth [18] of the same compound?
**A.** The normalized growth was 0.982.

**Q.** And the normalized growth [19]?
**A.** The normalized growth was 0.923.

**Q.** And the normalized growth [20]?
**A.** Its normalized growth is 0.882.

**Q.** And the normalized growth [21]?
**A.** The normalized growth was 0.919 (active).

**Q.** And the normalized growth [22]?
**A.** The normalized growth was 0.95.

**Q.** And the normalized growth [23]?
**A.** Its normalized growth is 0.988.

**Q.** What about the normalized growth [24] of the same compound?
**A.** The normalized growth was 0.845 (active).

**Q.** What about the normalized growth [25] of the same compound?
**A.** The normalized growth was 0.921.

**Q.** What about the normalized growth [26] of the same compound?
**A.** The normalized growth was 0.919.

**Q.** What about the normalized growth [27] of the same compound?
**A.** The normalized growth was 0.776.

**Q.** And the normalized growth [28]?
**A.** Its normalized growth is 0.955.

**Q.** Which normalized growth [1] does the source give for `Cc1ccc(Sc2ccc([N+](=O)[O-])cc2/C=C2\SC(=S)NC2=O)cc1` here?
**A.** The normalized growth was 0.963.

**Q.** And the normalized growth [2]?
**A.** Its normalized growth is 0.992.

**Q.** And the normalized growth [3]?
**A.** The normalized growth was 0.99.

**Q.** And the normalized growth [4]?
**A.** The normalized growth was 0.982.

**Q.** And the normalized growth [5]?
**A.** The normalized growth was 0.859 (active).

**Q.** And the normalized growth [6]?
**A.** The normalized growth was 0.98.

**Q.** What about the normalized growth [7] of the same compound?
**A.** Its normalized growth is 0.615 (active).

**Q.** What about the normalized growth [8] of the same compound?
**A.** Its normalized growth is 0.991.

**Q.** What about the normalized growth [9] of the same compound?
**A.** The normalized growth was 1.

**Q.** And the normalized growth [10]?
**A.** Its normalized growth is 0.997.

**Q.** What about the normalized growth [11] of the same compound?
**A.** Its normalized growth is 0.976.

**Q.** What about the normalized growth [12] of the same compound?
**A.** The normalized growth was 0.979.

**Q.** And the normalized growth [13]?
**A.** Its normalized growth is 0.324 (active).

**Q.** And the normalized growth [14]?
**A.** The normalized growth was 0.999.

**Q.** What about the normalized growth [15] of the same compound?
**A.** Its normalized growth is 0.82.

**Q.** What about the normalized growth [16] of the same compound?
**A.** The normalized growth was 0.744 (active).

**Q.** What about the normalized growth [17] of the same compound?
**A.** The normalized growth was 0.897.

**Q.** What about the normalized growth [18] of the same compound?
**A.** The normalized growth was 0.984.

**Q.** And the normalized growth [19]?
**A.** Its normalized growth is 0.978.

**Q.** What about the normalized growth [20] of the same compound?
**A.** Its normalized growth is 0.524 (active).

**Q.** And the normalized growth [21]?
**A.** Its normalized growth is 0.996.

**Q.** What about the normalized growth [22] of the same compound?
**A.** The normalized growth was 0.887.

**Q.** And the normalized growth [23]?
**A.** Its normalized growth is 0.969.

**Q.** And the normalized growth [24]?
**A.** The normalized growth was 0.903.

**Q.** And the normalized growth [25]?
**A.** Its normalized growth is 0.963.

**Q.** What about the normalized growth [26] of the same compound?
**A.** Its normalized growth is 0.924.

**Q.** And the normalized growth [27]?
**A.** Its normalized growth is 0.553 (active).

**Q.** What about the normalized growth [28] of the same compound?
**A.** The normalized growth was 0.982.

**Q.** What does the source list for `CC(=O)N[C@@H](Cc1c[nH]c2ccccc12)C(=O)OCc1cc(C(F)(F)F)cc(C(F)(F)F)c1`?
**A.** normalized growth [1]: 0.999; normalized growth (S. cerevisiae deletion strains, locus YAL040C, strain CLN3, active compounds read low): 1.02; normalized growth (S. cerevisiae deletion strains, locus YDR363W, strain ESC2, active compounds read low): 1.01; normalized growth (S. cerevisiae deletion strains, locus YER002W, strain NOP16, active compounds read low): 1; normalized growth [19]: 0.994; normalized growth (S. cerevisiae deletion strains, locus YNL128W, strain TEP1, active compounds read low): 1.03; normalized growth [21]: 0.969; normalized growth (S. cerevisiae deletion strains, locus YNL175C, strain NOP13, active compounds read low): 0.985; normalized growth (S. cerevisiae deletion strains, locus YNL197C, strain WHI3, active compounds read low): 0.994; normalized growth (S. cerevisiae deletion strains, locus YNL224C, strain SQS1, active compounds read low): 0.994; normalized growth [23]: 1.01; normalized growth (S. cerevisiae deletion strains, locus YOR083W, strain WHI5 (second series), active compounds read low): 1.03
